Measured values taken from PubChem BioAssay (NCI).
About 83,000 compounds went through this panel and 20% of them were active in at least one assay; those are over-represented in the sample as a whole.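 Percent growth is the endpoint: 0 to 100 indicates growth inhibition (40 means 60% inhibition), 0 means no net growth, and negative values indicate cell death.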 Unmarked numbers belong to inactive results. Calls of active or inactive are those of the source.

What follows are compounds tested on UACC-62 melanoma (assay: NCI-60 one-dose screen, 48 h (100 = growth as untreated, 0 = no growth, -100 = all killed)). Settings: 10 µM unless noted.
Procedure: Growth inhibition of the UACC-62 human tumor cell line is measured as a screen for anti-cancer activity. Cells are grown in 96 well plates and exposed to the test compound for 48 hours. Compounds are tested at a single concentration, which is 10^-5 M for most compounds. The reported endpoint is percent growth (GI% or GIPRCNT), where numbers from 0 - 100% represent growth inhibition, and numbers from -100% - 0 represent cell death. For example, a value of 40 represents 60% growth inhibition. A value of 0 means no net growth occurred over the course of the experiment. A value of -40 indicates 40% of cells at the beginning of the experiment died by the end of the experiment. A value of -100 means all cells are dead at the end of the experiment.
NCI-60 Human Tumor Cell Lines Screen was performed using the standard one-dose NCI protocol, which is described in more detail at https://dtp.cancer.gov/discovery_development/nci-60/default.htm.
Compounds with GIPRCNT values below 10 were considered active. Activity score was based on GIPRCNT using the following formula: […]
Score is 0 for GIPRCNT values of 100 or above, 50 for GIPRCNT values of 0, and 100 for GIPRCNT values of -100.

In order of rising growth:
1. COc1ccc(-c2nnc(COc3ccc(NC(=O)Nc4cc(C(F)(F)F)cc(C(F)(F)F)c4)cc3F)o2)cc1  16.4%
2. Nc1ccccc1-c1ccc([N+](=O)[O-])cc1  24.9%
3. Cc1c(C(N)=O)sc2c1C(=O)N(Cc1ccccc1)C1=NN=C(c3ccc(Cl)cc3)CN12  25.4%
4. Oc1ccc(Cc2ccc(O)c(C3CC(c4ccc(Cl)cc4)=NN3)c2)cc1C1CC(c2ccc(Cl)cc2)=NN1 (stereo not given)  36.3%
5. COc1ccc(OC)c(/C=C/c2nc(=S)n(-c3ccc(Cl)cc3)[nH]2)c1  42.8%
6. CC/C(=C\c1ccc(N(C)C)cc1)c1ccncc1  44%
7. CN(C)c1ccc2[nH]c3c(C(N)=O)cc(=O)c(=O)c=3oc2c1  62.6%
8. O=C1/C(=C/c2ccc3cccc(Cl)c3n2)SC(=S)N1CCc1ccc(O)cc1  68.4%
9. Cc1ccc([N+](=O)[O-])cc1NC(=O)Nc1cccc(F)c1  71.8%
10. Nc1ccc2c(c1)/C(=N/O)c1cc([N+](=O)[O-])ccc1-2  73.1%
11. COc1ccc2[nH]cc(/C=C3/C(=O)Nc4ccc(F)cc43)c2c1  73.5%
12. CCC1=C(c2ccc(OC)cc2)C(C)Oc2cc(OC(C)=O)ccc21 (stereo not given)  74%
13. CCOC(=O)c1c2c(c(C)n1Cc1ccccc1)-c1nc(N)ncc1CC2  77.2%
14. COc1ccc2nc3cc(Cl)ccc3c(N3CCN(c4ccnc(Nc5ccc(F)cc5)n4)CC3)c2c1  77.4%
15. COc1ccc(/C=N\Nc2ccc([N+](=O)[O-])cn2)cc1OC  81.7%
16. C=CCOc1ccc2c(c1)CC[C@@H]1[C@@H]2CC[C@@]2(C)[C@H]1CC[C@]2(C)O  85%
17. O=C(Nc1cccc2ccccc12)c1cc2c(cc1Br)OCO2  85.5%
18. O=C(/C=C/c1cccnc1)NCCCCC1CCCN(C(=O)c2ccccc2)C1 (stereo not given)  87.5%
19. CSc1nc2c(c(=O)[nH]1)C(c1ccc(Cl)cc1)C1=C(N2)/C(=C/c2ccc(Cl)cc2)CNC1 (stereo not given)  89.2%
20. S=C(c1ccccc1)N1CCN(c2cccc(Cl)c2)CC1  91.1%
21. C=C(C)[C@@H]1C/C=C(/C=O)CC[C@@H]2O[C@@]2(C)CC/C=C(\C)CC1  92.3%
22. O=C(c1ccccc1)c1ccco1  93%
23. O=C1CC(=O)N(c2ccccc2)O1  93.9%
24. CCC(CC)NCCCCCNc1cc(OC)cc2cccnc12  94.4%
25. O=C(NCCc1ccccc1)C1CCC(=O)N1Cc1ccc(Br)cc1 (stereo not given)  95.4%
26. COc1cc(OC)c2sc(-c3ccc(-n4cncc4-c4ccc(N)cc4)cc3)nc2c1  96.6%
27. O=C(O)c1ccccc1C(=O)OC1CCCC2CCCC21 (stereo not given)  97%
28. Cc1c(C(N)=O)sc2ncn(Cc3ccccc3)c(=O)c12  102%
29. C=Cc1nn2c(CCC(=O)c3nc4ccccc4[nH]3)nnc2s1  102%
30. CCCn1cnc2c1c(=O)n(CCCCC(C)=O)c(=O)n2C  104%
31. NNC(=O)NO  106%
32. Cc1cccc(Cl)c1NC(=O)c1ccc2nc(NC(=O)NC3CC(C)(C)NC(C)(C)C3)sc2c1  107%

In the case of COC(=O)CC1=C(C)/C(=C/c2[nH]c(-c3ccc[nH]3)cc2OC)N=C1C, the growth was -46.5% (active).
With O=C(NCCCO)c1cc(Cl)ccc1O the growth was 9.67% (active).
For O=C1/C(=C/c2ccc([N+](=O)[O-])o2)Oc2ccc(Cl)cc21, the growth was -89% (active).
With COc1cc(C(=O)/C=C/c2cccnc2Nc2ccccc2)cc(OC)c1OC the growth was -84.2% (active).
Cc1ccc(NC(=O)Nc2ccc(-c3cccnc3)cc2N2CCC(CO)CC2)cc1 was tested, and the growth was 4.73% (active).
With CC(C)[O-].CC(C)[O-].CN(CCN(C)Cc1cc(F)cc(F)c1[O-])Cc1cc(F)cc(F)c1[O-].[Ti+4] the growth was -22.8% (active).
Oc1ccccc1/C=N\Nc1ccccc1 was tested, and the growth was -5.08% (active).
COc1cc(/C=C/C(=O)c2ccc(F)cc2)ccc1OCCCCCOc1cc2c(cc1OC)C(=O)N1CCCC1C=N2 (stereo not given) was tested, and the growth was -92.4% (active).
